High-throughput results from PubChem BioAssay.
CASP6 VEID inh: caspase-6 (human) enzyme inhibition; P55212; purified caspase-6, Z-VEID-R110 cleavage fluorescence; inhibition, % at 12.5 µM; hit rate 0.53% among 350,000; AID 686996;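 active = mean inhibition across replicates at least about 35%, with every replicate also reaching that limit, limit read from the data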;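 note: 0% = median of neutral control wells and 100% = no fluorescence left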
Target sequence (P55212 24-179 limits assumed): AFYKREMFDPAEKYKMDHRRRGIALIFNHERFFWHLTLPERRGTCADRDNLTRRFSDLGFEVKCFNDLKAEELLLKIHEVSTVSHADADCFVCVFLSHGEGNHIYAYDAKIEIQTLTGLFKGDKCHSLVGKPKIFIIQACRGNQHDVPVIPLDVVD
Target sequence (P55212 194-293 limits assumed): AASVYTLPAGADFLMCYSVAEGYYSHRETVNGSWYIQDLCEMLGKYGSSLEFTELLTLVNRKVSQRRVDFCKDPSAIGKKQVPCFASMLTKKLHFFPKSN
INS-1E GSIS act: primary screen for activators of insulin secretion dependent on glucose, INS-1E cells, GLuc reporter luminescence; hit rate 0.61% among 370,000; activation, % at 16.6 µM; INS-1E GLuc reporter insulin secretion, 2-3 h;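 active = lowest replicate activation of at least 40%, so every replicate reaches that level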;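 note: 0% = median of neutral control wells and 100% = median of IBMX positive control wells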
SIRT5 inh: blocks human SIRT5 desuccinylation of peptide; Q9NXA8; Purified SirT5, succinyl-peptide AMC, trypsin-coupled fluorescence; inhibition, % at 15 µM; hit rate 1.1% among 330,000; in the data active = inhibition above about 15%
Target sequence (Q9NXA8 whole entry, looked up): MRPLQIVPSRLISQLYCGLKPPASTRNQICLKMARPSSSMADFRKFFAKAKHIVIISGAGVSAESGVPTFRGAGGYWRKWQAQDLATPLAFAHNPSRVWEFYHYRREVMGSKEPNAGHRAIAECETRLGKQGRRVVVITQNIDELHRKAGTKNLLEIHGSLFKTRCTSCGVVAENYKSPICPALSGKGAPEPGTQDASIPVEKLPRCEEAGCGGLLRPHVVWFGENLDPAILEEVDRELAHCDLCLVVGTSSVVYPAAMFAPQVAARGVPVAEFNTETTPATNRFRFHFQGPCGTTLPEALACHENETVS
FGF22 binding: binders of recombinant human FGF22 by thermal shift; Q9HCT0; AID 651658; hit rate 1.5% among 340,000; activity (Tm shift, normalised), % at 9.99 µM; SYPRO orange fluorescence; percent of sucrose octasulfate shift, DMSO zero;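 active = mean Tm shift, scaled 0 neutral to 100 positive control, at about 1.3% or above, every replicate too, limit read from the data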
ERAP1 HTS inh: ERAP1 (human) enzyme inhibition; hit rate 0.15% among 340,000; inhibition, % at 10.7 µM; recombinant ERAP1, Leu-AMC fluorescence, 60 min;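 active = mean replicate inhibition of at least 30%, or all replicates individually reaching that 30% level; inactive = mean below 30% and not every replicate reaching it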;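 note: 0% = neutral control wells and 100% = L-leucinethiol positive control wells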
The depositor's hits bear a star; nt = no result shown. The list is not random: actives were taken first. Their share in the collection is about 3.3%.

SMILES | CASP6 VEID inh | INS-1E GSIS act | SIRT5 inh | FGF22 binding | ERAP1 HTS inh
CCCNC(=O)N[C@H]1CC[C@H](CCn2cc(-c3cccc(F)c3)nn2)O[C@H]1CO | 10 | 6 | -1 | 0 | 3
O=C1COc2ccc(S(=O)(=O)N3CCCCC3)cc2N1 | 6 | 26 | 2 | 0 | -1
COC(=O)c1cn(NC(=O)Cn2nc([N+](=O)[O-])c(Cl)c2C)c(=O)c2ccccc12 | 0 | -4 | 1 | 0 | 0
CS(=O)(=O)N(CC(=O)Nc1ccccc1C(=O)N1CCOCC1)c1ccc2c(c1)OCO2 | nt | -1 | nt | nt | nt
COc1ccccc1C(C[N+](=O)[O-])c1c(N)n(C)c(=O)n(C)c1=O (configuration not stated) | -2 | -23 | 0 | 0 | 3
Cc1cccc(-c2ccc([C@@H]3[C@H]4CN(C(=O)c5cnccn5)CC(=O)N4[C@H]3CO)cc2)c1 | nt | -2 | nt | nt | nt
CC(C)CSc1nc2c(c(=O)[nH]c(=O)n2C)n1CCc1ccccc1 | nt | 71* | nt | nt | nt
Cc1ccc(-c2nc(NC(=O)CSc3cc(C)c4ccccc4n3)ns2)cc1 | -2 | -8 | -4 | 0 | -1
CC(C)(C)OC(=O)NCCCCCc1cn([C@@H](CO)C(=O)NCCCCCCCCCCC(=O)N2CCN(C(=O)OC(C)(C)C)CC2)nn1 | 4 | nt | 9 | 1.3* | -4
COc1ccc(S(=O)(=O)Nc2cccc(-c3ccc4nncn4n3)c2)cc1F | 4 | 42* | -2 | 0 | 12
COc1cccc2c1OCC(CN1CCN(CCC(C)C)C(CCO)C1)=C2 (configuration not stated) | -5 | 4 | -8 | 43* | 5
COC(=O)[C@@H]1CCCN1C(=O)CCc1nnc(CCC2CCCCC2)o1 | -2 | 5 | -2 | 43* | -1
C[C@H]1CN([C@@H](C)CO)S(=O)(=O)c2ccc(C3=CCCCC3)cc2O[C@@H]1CN(C)S(=O)(=O)c1ccc(F)cc1 | 1 | -7 | 33* | 0 | -2
COc1ccc2[nH]c(=O)c(C(c3nnnn3CC3CCCO3)N3CCCCC3)cc2c1 (configuration not stated) | 1 | 12 | -9 | 43* | -1
Cc1ccc(-n2ncc3c(=O)n(CC(=O)Nc4cccc(Cl)c4)cnc32)cc1C | nt | 257* | nt | nt | nt
C/C(CC(=O)Nc1cc(Cl)ccc1C)=N\NC(=O)C(=O)N1CCCC1 | -1 | -11 | 28* | 0 | 1
O=C(Nc1ccc2c(c1)[C@H]1C[C@@H](CC(=O)N3CCOCC3)O[C@@H](CO)[C@H]1O2)c1cccnc1 | -4 | -3 | -4 | 0 | -1
O=C(NC[C@@H]1CC[C@@H]2[C@@H](CN2S(=O)(=O)c2ccccc2[N+](=O)[O-])O1)C1CCOCC1 | 53* | nt | -3 | nt | 11
CC(C)(C)Nc1nc2cc([N+](=O)[O-])ccc2o1 | -4 | nt | -2 | 0 | nt
CC(C)=N/N=c1\scc(C)n1Cc1ccco1 | -4 | 6 | -7 | 43* | 1
Nc1ccc(S(N)(=O)=O)cc1N | 9 | 5 | -4 | 0 | 6
COc1ccc(CN2[C@H](CO)[C@H]3c4ccccc4N(C(=O)Nc4ccc(F)cc4)C[C@H]32)cc1 | -4 | -6 | -1 | 0 | 0
CO[C@H]1CN(C)C(=O)c2ccc(NC(=O)Nc3ccccc3)cc2OC[C@H](C)N(C(=O)CN(C)C)C[C@H]1C | nt | 10 | -10 | 0 | nt
CC1CN(C(=O)c2cc3cc([N+](=O)[O-])ccc3oc2=O)CC(C)O1 (configuration not stated) | 2 | 1 | 3 | 0 | nt
COc1ccc(S(=O)(=O)N(C)C[C@H]2OCCCC[C@H](C)Oc3ccc(NS(=O)(=O)c4ccccc4)cc3C(=O)N([C@H](C)CO)C[C@H]2C)cc1 | 1 | 8 | 14 | -1 | 1
SMILES | CASP6 VEID inh | INS-1E GSIS act | SIRT5 inh | FGF22 binding | ERAP1 HTS inh
Cc1noc(C)c1NC(=O)Nc1ccc2c(c1)C(=O)N([C@@H](C)CO)C[C@@H](C)[C@H](CN(C)C(=O)Nc1c(C)noc1C)O2 | nt | 25 | 0 | 0 | 0
O=C(C[C@H]1C[C@H](C(=O)N2CCOCC2)[C@@]2(CCC3CCCC3)c3[nH]c4cc(-c5ccco5)ccc4c3CCN2C1=O)NCc1ccco1 | 7 | nt | 28* | 0 | -3
O=c1cc(Cl)[nH]c(=O)n1Cc1ccccc1 | 0 | 48* | -5 | 0 | 1
CC(C)CC#Cc1ccc([C@@H]2[C@H](CO)N3C(=O)CN(C(=O)c4cccc(F)c4)C[C@@H]23)cc1 | 0 | -10 | 2 | 0 | -1
CCCNC(=O)C[C@@H]1CC[C@@H]2[C@@H](COc3ccc(NC(=O)Cc4cccs4)cc3C(=O)N2C)O1 | nt | 12 | nt | 0 | nt
COCC(=O)N1C[C@@H](C)[C@@H](OC)CN(C)C(=O)c2ccc(NC(=O)c3ccccc3)cc2OC[C@H]1C | -1 | 16 | -1 | 0 | 2
COc1ccc(S(=O)(=O)Nc2cccc3c2O[C@@H](CN(C)S(=O)(=O)c2cn(C)cn2)[C@@H](C)CN([C@@H](C)CO)C3=O)cc1 | nt | 11 | 3 | 0 | 3
Cc1cc(N2C(=O)Cc3ccccc3C2=O)ccc1C(C)C | 21 | 26 | -2 | 0 | 2
O=C(CN1C(=O)NC2(CCCC2)C1=O)Nc1ccc(S(=O)(=O)N2CCOCC2)cc1 | 1 | -9 | 18* | 0 | 2
COc1ccc2nc(C)cc(N3CCC(C(N)=O)CC3)c2c1 | -1 | 7 | 7 | 43* | 3
Cc1noc(C)c1NC(=O)N(C)C[C@@H]1OCCCC[C@H](C)Oc2ccc(NS(=O)(=O)c3ccc(Cl)cc3)cc2C(=O)N([C@@H](C)CO)C[C@@H]1C | 1 | -1 | 3 | nt | -2
C[C@H]1CN([C@@H](C)CO)C(=O)c2cccc(NC(=O)Nc3ccc(C(F)(F)F)cc3)c2O[C@H]1CN(C)S(=O)(=O)c1ccc(F)cc1 | 1 | -2 | 16* | 0 | 0
Clc1ccc(-c2cc(CN3CCOCC3)no2)cc1 | 1 | 147* | -6 | 0 | 5
COc1ccc(CNC(=O)c2nc(S(=O)(=O)Cc3ccccc3)ncc2Cl)cc1 | 4 | 59* | 21* | 0 | -2
